# MEKK3 PB1 HTS: MEKK3-MEK5 PB1 interaction, increase or decrease | bead-based flow cytometry, Alexa488-MEK5 binding to MEKK3; actives lie on both sides; 0 = blocked by unlabeled MEK5, 100 = vehicle | AID 1529 | binding response (% of control), % at 10 µM | Q99759 | actives 1.4% (n = 290,000);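 active = binding response more than 3 SD above or below the average of its plate-row segment, actives on both sides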;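 note: Alexa488 bead fluorescence after subtracting the streptavidin-only scavenger bead signal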
# MEKK2wt PB1 HTS: raises or lowers MEK5 binding to wildtype human MEKK2 PB1 domain. bead flow cytometry, Alexa488-MEK5 binding to MEKK2 WT; actives lie on both sides. binding response (% of control), % at 10 µM. actives 1.1% (n = 290,000); in the data active = binding response below about 67% or above about 130%
# UBC13 polyUb: blocks human UBC13 polyubiquitin chain formation | actives 0.47% (n = 330,000) | AID 485273 | inhibition, % at 20 µM | TR-FRET | P61088; in the data active = inhibition above about 45%, passing the limit was not always enough
# Target sequence (P61088 whole entry, looked up): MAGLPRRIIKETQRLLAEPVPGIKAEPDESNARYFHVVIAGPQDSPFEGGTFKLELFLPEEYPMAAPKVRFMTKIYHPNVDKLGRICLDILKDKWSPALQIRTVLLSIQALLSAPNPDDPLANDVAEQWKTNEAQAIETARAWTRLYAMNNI
# PREPL inh: inhibits the human prolyl oligopeptidase-like enzyme. Q4J6C6. recombinant PREPL, fluorescence polarization activity-based probe. inhibition, % at 5.96 µM. actives 0.68% (n = 320,000). AID 2751; in the data active = inhibition above about 43%;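 note: 0% = enzyme with DMSO and 100% = wells lacking enzyme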
# ATG4B inhibitor: blocks human ATG4B protease cleavage of LC3 substrate. Q9Y4P1. ATG4B cleavage of LC3-PLA2, NBD-HPC fluorescence, 1 h. inhibition, % at 8.33 µM. actives 0.51% (n = 340,000); in the data active = inhibition above about 40%
# MEKK2 mut-MEK5: signal of MEK5 binding to mutant human MEKK2 PB1 domain. bead flow cytometry, Alexa488-MEK5 binding to MEKK2 mutant. percent response, % at 10 µM. actives 0.35% (n = 290,000); in the data active = percent response above about 24%, passing the limit was not always enough
# MEKK2wt confirm: raises or lowers MEK5 binding to wildtype human MEKK2, retest. shares compounds with MEKK3 PB1 HTS. bead flow cytometry, Alexa488-MEK5 binding to MEKK2 WT; actives lie on both sides. binding response (% of control), % at 10 µM. actives 2.4% (n = 5,900). AID 1892; in the data active = binding response below about 16% or above about 210%; inactive = in between
# MEKK2mut-MEK5: signal of MEK5 binding to mutant human MEKK2, retest. bead flow cytometry, Alexa488-MEK5 binding to MEKK2 mutant. shares compounds with MEKK3 PB1 HTS. AID 1893. percent response, % at 10 µM. actives 2% (n = 5,900); in the data active = percent response mostly above about 71%, no sharp cut-off; inactive = mostly below about 38%;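 note: higher means compound restores mutant binding toward wildtype level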
# MEKK3-MEK5 inh: confirmation of inhibitors of MEK5 binding to human MEKK3; shares compounds with MEKK3 PB1 HTS; bead flow cytometry, Alexa488-MEK5 binding to MEKK3; active compounds read low; binding response (% of control), % at 10 µM; actives 1.8% (n = 5,900); AID 1894;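 active = binding response below 72% of control, or above a set upper limit, though filed actives all read lower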;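 note: 100% = DMSO only wells and 0% = binding blocked by excess unlabeled MEK5; lower values mean stronger disruption of MEK5 binding to MEKK3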
# * marks the source's active call; other numbers are inactive results; / = not tested or not shown; ! = not confirmed by another sample; [ ] = remark or other dose. This is a sample that favours compounds with a hit; in the whole collection about 3.1% have one here.
SMILES,MEKK3 PB1 HTS,MEKK2wt PB1 HTS,UBC13 polyUb,PREPL inh,ATG4B inhibitor,MEKK2 mut-MEK5,MEKK2wt confirm,MEKK2mut-MEK5,MEKK3-MEK5 inh
O=C(Cn1nc(-c2cccc([N+](=O)[O-])c2)c2ccccc2c1=O)NCC1CCCO1 (stereo not given),95.0,88.0,0.3,14.7,-1.4,-4.0,/,/,/
COc1ccc(N2C(=O)CC(Sc3nc(C)cc(C)c3C#N)C2=O)cc1 (stereo not given),1.0*[inhibitor],-7.0*[inhibitor],0.2,-4.9,-8.8,-3.0,102.0,2.0,106.0
OC(COc1cccc2ccccc12)CN1CCN(c2ccc(Cl)cc2)CC1 (stereo not given),102.0,144.0*!,7.5,25.8,-12.2,-2.0,113.0,8.0,105.0
Cc1ccc(Cn2c(C3CCCN3c3nc(-c4ccc(F)cc4)cs3)nc3cc(C(F)(F)F)ccc32)cc1 (stereo not given),100.0,102.0,-2.7,7.6,-7.8,2.0,/,/,/
CNc1ccc(Br)cc(C(=O)/C=C/c2ccc(OC)cc2)c1=O,95.0,80.0,-15.9,-0.3,1.4,-3.0,/,/,/
CCC(C)[C@H](NC(=O)Nc1ccccc1F)C(=O)OC (stereo not given in full),95.0,97.0,0.2,-3.0,-4.9,-4.0,/,/,/
O=C(CCC(=O)Nc1ccc(F)cc1)N/N=C/c1ccccc1O,149.0*,124.0,-11.3,-2.7,-5.9,5.0,106.0,8.0,107.0
O=c1ccc(-c2ccc(S(=O)(=O)Nc3ccccc3Cl)o2)n[nH]1,102.0,106.0,-12.3,1.9,5.2,-1.0,/,/,/
CC(=O)N1CCN(c2ccc(NC(=O)c3ccc(OCc4ccccc4)cc3)cc2)CC1,62.0*[inhibitor],75.0,5.5,8.8,-15.7,-7.0,101.0,-3.0,98.0
CC(C)(C)c1ccccc1OCCOCCNCc1ccccc1,100.0,112.0,19.3,-9.5,0.4,2.0,/,/,/
N#Cc1cccc(NC(=O)Cn2c3[n+](c4ccc(C(F)(F)F)cc42)CCCCC3)c1,69.0*[inhibitor],117.0,15.4,12.3,-3.8,0.0,111.0,6.0,98.0
COc1ccc(S(=O)(=O)NCCSc2ccccc2)cc1OC,99.0,97.0,4.6,-8.4,0.7,1.0,/,/,/
CC(C)Oc1ccc(C(=O)Nc2ccc(N3CCCC3)cc2)cc1,97.0,99.0,-11.7,7.7,17.1,-2.0,/,/,/
CCOc1ccc(NC(=O)c2ccc3c(SCC(=O)O)c4c(nc3c2)CCCC4)cc1,137.0*,113.0,-11.2,20.1,-8.4,4.0,95.0,-7.0,100.0
CCCN1C(=O)/C(=C\C=C2/Sc3ccccc3N2CC)SC1=S,37.0*[inhibitor],7.0*[inhibitor],/,/,/,-26.0,30.0,-28.0,71.0*
CCCN(Cc1cc2cc(C)ccc2[nH]c1=O)C(=O)c1cccc([N+](=O)[O-])c1,130.0*,127.0,0.6,2.6,-3.3,24.0,102.0,-11.0,94.0
Cc1cc(C)cc(NC(=O)c2ccc(S(=O)(=O)C(F)F)cc2)c1,144.0*,110.0,-1.1,-1.4,-8.8,1.0,107.0,6.0,103.0
CCCCCN(C(=O)CCC(=O)OCC(=O)N(C)Cc1ccc(C)cc1)c1c(N)n(CCCC)c(=O)[nH]c1=O,106.0,110.0,-4.4,10.1,-3.9,6.0,/,/,/
COc1cc(OC)c2c(-c3ccccc3)cc(=O)oc2c1C(CCN1CCCC(C)C1)c1ccc(N(C)C)cc1 (stereo not given),112.0,222.0*,19.3,21.3,29.1,41.0*,177.0,47.0,101.0

# Screening results as filed in PubChem BioAssay.
